# Measured values taken from ChEMBL document CHEMBL3988442, “University of Dundee, Small-Polar-MMV Screening Library” (2021).
# Hit rate of the full screen: of about 69,000 compounds, about 1,000 (1.4%) showed an effect of 50% or more. This excerpt belongs to a sample that is enriched for strong results.
# Tested on: Leishmania donovani
# Assay: Leishmania intramacrophage assay
# Type: functional, organism-based
# Parameters: scale not given: in the data most compounds retested in dose-response had high values
structure (smiles),measurement,setting,value
Cl.Cl.O=c1[nH]c2ncccc2n1C1CCNCC1,Percent Effect,"30.3 µM, […]",13.74%
COc1ccccc1CCN(C)Cc1nc(N)nc(N(C)C)n1,Percent Effect,"30.3 µM, […]",17.72%
Cc1ccc(CN2C[C@@H]3[C@@H](C2)OCC(=O)N3Cc2ccncc2)s1.O=C(O)C(F)(F)F.O=C(O)C(F)(F)F,Percent Effect,"30.3 µM, […]",15.08%
O=C(O)C(F)(F)F.O=C(O)C(F)(F)F.O=C1[C@H]2CN(Cc3ccncc3)C[C@H]2CN1c1ccsc1,Percent Effect,"30.3 µM, […]",21.46%
CCCc1nc(N2CCCC3(CCNC3)C2)c2cnn(C)c2n1 (stereo unspecified),Percent Effect,"30.3 µM, […]",-7.107%
Cn1ncc2c(N3CCCC4(CCNC4)C3)nc(C(C)(C)C)nc21 (stereo unspecified),Percent Effect,"30.3 µM, […]",88.19%
Cn1ncc2c(N3CCCN4CCC[C@H]4C3)nc(C(C)(C)C)nc21,Percent Effect,"30.3 µM, […]",-35.36%
O=C(N1CCCO1)[C@@]12CCO[C@@H]1CCN(Cc1cccnc1)C2.O=C(O)C(F)(F)F.O=C(O)C(F)(F)F,Percent Effect,"30.3 µM, […]",13.9%
CCO[C@H]1CN(CC2CC2)[C@@H]2CCCO[C@H]12.O=C(O)C(F)(F)F,Percent Effect,"30.3 µM, […]",13.63%
Cc1ncsc1CN1C[C@@H]2CCCO[C@@H]2[C@H](Nc2ccccn2)C1.O=C(O)C(F)(F)F.O=C(O)C(F)(F)F,Percent Effect,"30.3 µM, […]",-3.269%
COc1cc2nc(NCc3ccc(C)nc3)nc(N)c2cc1OC,Percent Effect,"30.3 µM, […]",62.6%
COc1cc(CNCC(O)c2ccccc2F)cc2c1OCO2 (stereo unspecified),Percent Effect,30 µM,34.29%
Cc1nc(CN2C[C@@H]3CN(C(=O)c4ccncc4)C[C@@H]3C2)cs1,Percent Effect,"30.3 µM, […]",-18.13%
Cc1ccc(C(=O)N2C[C@H]3CN(Cc4csc(C)n4)C[C@H]3C2)cn1,Percent Effect,"30.3 µM, […]",58.41%
Cc1ccc(C(=O)N2C[C@H]3CNC[C@H]3C2)cn1,Percent Effect,"30.3 µM, […]",-11.07%
O=C(NC[C@]12COC[C@H]1CN(Cc1cccnc1)C2)c1ccno1.O=C(O)C(F)(F)F.O=C(O)C(F)(F)F,Percent Effect,"30 µM, 30.03 µM",19.24%
Cc1ccccc1-n1nc(C)c(CN(C)C(C)Cc2ccccn2)c1C.O=C(O)CC(O)(CC(=O)O)C(=O)O (stereo unspecified),Percent Effect,"30.3 µM, […]",17.55%
COCc1cn(C[C@H]2C[C@@H]3CCN2C[C@@H]3C(=O)N2CCOCC2)nn1,Percent Effect,"30.3 µM, […]",-19.8%
CC(C)(O)c1cn(C[C@H]2C[C@@H]3CCN2C[C@@H]3C(=O)N2CCOCC2)nn1,Percent Effect,"30.3 µM, […]",75.59%
CC(C)(C)c1cn(C[C@H]2CC3CCN2C[C@@H]3C(=O)N2CCOCC2)nn1 (stereo partly specified),Percent Effect,"30.3 µM, […]",-15.57%
CN(C)CCN1CCN(Cc2cccs2)Cc2cccnc21.O=C(O)C(F)(F)F.O=C(O)C(F)(F)F.O=C(O)C(F)(F)F,Percent Effect,"30.3 µM, […]",-2.293%
CN(CC1Cc2ccccc2CN1C)C(=O)Cc1cccs1 (stereo unspecified),Percent Effect,"30.3 µM, […]",58.51%
CN(C)[C@@H]1CN(C(=O)Cc2cccs2)[C@@H]2CCCO[C@H]12.O=C(O)C(F)(F)F,Percent Effect,"30.3 µM, […]",-12.28%
CCCn1nc(C)c(-c2cncn2CC2(N(C)C)CCC(C)CC2)c1C (stereo unspecified),Percent Effect,"30.3 µM, […]",1.091%
O=C(O)C(F)(F)F.c1ccc(NC[C@@H]2CCC[C@@H]3CN(Cc4cccnc4)C[C@@H]32)nc1,Percent Effect,"30.3 µM, […]",38.85%
CC(=O)Nc1cccc(-c2ccccc2CCN)c1,Percent Effect,"30.3 µM, […]",-35.33%
Fc1ccc(CN2C[C@@H](OCc3ccccn3)[C@H]3COC[C@H]32)cc1.O=C(O)C(F)(F)F.O=C(O)C(F)(F)F,Percent Effect,"30.3 µM, […]",38.45%
CC(N)Cc1ccccc1Sc1ccc(O)cc1.CC(N)Cc1ccccc1Sc1ccc(O)cc1.O=C(O)C(=O)O (stereo unspecified),Percent Effect,"30.3 µM, […]",78.04%
O=C(C[C@@H]1COC[C@H]2CN(CC3CC3)C[C@@H]12)NCc1cccnc1.O=C(O)C(F)(F)F.O=C(O)C(F)(F)F,Percent Effect,"30.3 µM, […]",54.71%
Cc1cc(CNC2(c3ccccc3)CCCCC2)no1,Percent Effect,"30.3 µM, […]",4.963%
O=C(O)C(F)(F)F.O=C(O)C(F)(F)F.c1ccc(CO[C@@H]2CN(Cc3nccs3)[C@@H]3COC[C@@H]32)nc1,Percent Effect,"30.3 µM, […]",56.79%
O=C(O)C(F)(F)F.O=C(O)C(F)(F)F.c1cncc(CN2CC[C@H]3O[C@@H](COCC4CC4)CC[C@H]32)c1,Percent Effect,"30 µM, 30.03 µM",39.71%
O=C(O)C(F)(F)F.c1cncc(N2CCO[C@H]3CN(CC4CCOC4)C[C@H]32)c1 (stereo partly specified),Percent Effect,"30.3 µM, […]",31.71%
COCCn1cc(C(=O)NCCS(N)(=O)=O)c2ccccc21,Percent Effect,"30.3 µM, […]",59.49%
COCCN1C[C@@H]2OCCN(c3ccnc(N(C)C)n3)[C@@H]2C1,Percent Effect,"30.3 µM, […]",23.22%
CCc1c(C)[nH]c(C2(N)CCCC2)nc1=O.Cl,Percent Effect,"30.3 µM, […]",9.424%
Cl.O=C(N[C@H]1CN[C@H]2CCCO[C@H]21)c1cscn1,Percent Effect,"30 µM, 30.03 µM",25.22%
Cc1noc(C)c1CN1C[C@@H]2CC(F)(F)C[C@@H]2C1.O=C(O)C(F)(F)F,Percent Effect,"30.3 µM, […]",4.682%
CN(C)c1nccc(N2CCO[C@H]3CN(Cc4ccco4)C[C@H]32)n1,Percent Effect,"30.3 µM, […]",57.89%
COc1ccnc(N2C[C@@H]3CC[C@H](C2)N(CC2CC2)C3)n1,Percent Effect,"30.3 µM, […]",37.63%
COCCN1CC[C@@H]2CN(Cc3cccnc3OC)C[C@@H]2C1.O=C(O)C(F)(F)F.O=C(O)C(F)(F)F,Percent Effect,"30.3 µM, […]",55.04%
C[C@H]1C[C@H]2CN(Cc3ccccn3)CC[C@@H]2O1.O=C(O)C(F)(F)F.O=C(O)C(F)(F)F,Percent Effect,"30.3 µM, […]",19.92%
O=C(c1ccc2c(c1)OCO2)N1CCC(C(=O)O)(c2ccccc2)CC1,Percent Effect,"30.3 µM, […]",0.8951%
O=C(C[C@@H]1COC[C@H]2CN(Cc3cccnc3)C[C@@H]12)N1CCCC1.O=C(O)C(F)(F)F.O=C(O)C(F)(F)F,Percent Effect,"30.3 µM, […]",-30.89%
Fc1cccnc1O[C@H]1CN(Cc2ccoc2)[C@@H]2CCCO[C@H]12.O=C(O)C(F)(F)F.O=C(O)C(F)(F)F,Percent Effect,"30.3 µM, […]",9.385%
Fc1ccccc1CN1C[C@@H]2OCCN(c3ncccn3)[C@@H]2C1,Percent Effect,"30.3 µM, […]",15.52%
Cl.Cl.NC[C@H]1[C@H]2CN(Cc3ccccc3)C[C@@H]12,Percent Effect,"30 µM, 30.03 µM",3.608%
Cc1ccc(N2CCO[C@H]3CN(Cc4ccncc4)C[C@H]32)nn1.O=C(O)C(F)(F)F.O=C(O)C(F)(F)F.O=C(O)C(F)(F)F,Percent Effect,"30 µM, 30.03 µM",16.14%
Cc1nc(CO[C@@H]2CN(Cc3cccnc3)[C@@H]3COC[C@@H]32)cs1.O=C(O)C(F)(F)F.O=C(O)C(F)(F)F,Percent Effect,"30.3 µM, […]",21.07%
CC(C)(CNc1ccc(C#N)c(C(F)(F)F)c1)C(N)=O,Percent Effect,"30.3 µM, […]",20.21%
CCCc1nc2c(c(C)c(C)n2CCN(C)C)c(N)c1CC,Percent Effect,"30.3 µM, […]",99.96%
